Test results as given in PubChem BioAssay (NCI).
About 83,000 compounds went through this panel and 20% of them were active in at least one assay; those are over-represented in the sample as a whole.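 Interpretation: 100, growth as untreated; towards 0, rising growth inhibition; 0, no net growth; 0 to -100, cell death. Compounds scoring below 10 were considered active.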 A number with no mark means an inactive call. Active and inactive are the calls of the source.

system: NCI-H522 lung; assay: NCI-60 one-dose screen, 48 h (100 = growth as untreated, 0 = no growth, -100 = all killed); conditions: 10 µM unless noted

SMILES | growth
NC(=S)N/N=C/C(=O)O | 96.8%
CS(=O)(=O)c1ccc(-c2[nH]c3ccc(F)cc3c2/C=N/NC(N)=S)cc1 | 5.14% (active)
O=[N+]([O-])c1ccc(-c2cc3c(Nc4ccc(Cl)c(C(F)(F)F)c4)ncnc3s2)cc1 | -1.24% (active)
COC(=O)c1ccc(CSc2nnc(-c3ccncc3)o2)cc1 | 86.3%
NS(=O)(=O)Oc1ccc(NC(=O)C23CC4CC(CC(C4)C2)C3)cc1Cl | 75.8%
O=C1N(c2ccccc2)C(=S)N[C@]12[C@H](c1ccccc1)C1CCCN1[C@]21C(=O)NC2C=CC(Cl)=C[C@H]21 (stereo not given in full) | 61.8%
COc1ccc(-c2nc3ncccn3c2/C=C/C(=O)c2cc(OC)c(OC)c(OC)c2)cc1 | -44.6% (active)
N#C/C(=C\c1ccc(Br)cc1)n1nnc2cc(Cl)c(Cl)cc21 | 6.95% (active)
O=S(=O)(Cc1ccccc1)c1nc2ccccc2s1 | 13.2%
COc1ccc(-c2nnc(-c3ccc4c(c3)nc(-c3ccccc3)n4C3CCCCC3)o2)cc1 | 17.6%
CN1CCC(=C2c3ccccc3C=Cc3ccccc32)CC1 | 39%
CNC(=O)NCC1OC(n2cnc3c(NC(=O)Nc4ccccc4)ncnc32)C2OC(C)(C)OC12 (stereo not given) | 103%
COc1ccc(-c2cncnc2N)cc1OC | 105%
O=[N+]([O-])c1ccccc1C(O)Cc1ccc2ccccc2n1 (stereo not given) | 101%
CCn1c(Sc2nnc(NC(C)=O)s2)nc2c1c(=O)n(C)c(=O)n2C | 93.5%
